Source: paper PMC10954555

target: RNA polymerase-associated protein LEO1 (UniProt Q8WVC0); assay: other; cross-linking mass spectrometry; other

| Substance | listed as a hit |
| --- | --- |
| RNA polymerase II-associated factor 1 homolog, Q8N7H5 | yes |
| RNA polymerase-associated protein CTR9 homolog, Q6PD62 | yes |
| Parafibromin, Q6P1J9 | yes |
